Experimental data taken from PubChem BioAssay (NCATS).
Results filed as inconclusive are left out. A number with no mark means an inactive call. The source made the active and inactive calls. Unless noted, the call rests on the fitted dose curve; in most records, active means well fitted curve in the direction sought with a large enough effect; inconclusive means small, poorly fitted or top-dose-only effect, or another doubt; inactive means no such curve, though single readings can be large; an effect the other way counts as inactive or inconclusive.

target: Voltage-gated inwardly rectifying potassium channel KCNH2 (Homo sapiens) (UniProt Q12809); test: qHTS Assay for Small Molecule Inhibitors of the Human hERG Channel Activity (AID 588834); conditions: U2OS BacMam hERG, FluxOR thallium flux fluorescence; series mostly up to 92.2 µM; activity change, negative = inhibition: at the top concentration;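 further: lower thallium flux fluorescence means stronger hERG block; nearly all actives have a fitted effect of over 50% in size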; further: potency means the concentration at half of the fitted maximal effect; on activity change, negative = inhibition: top concentration of the series differs between compounds; on the % scale 0 is the no-effect control and ±100 the full control effect
How it was run: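 Step 1: BacMam hERG transduction of U2OS, 4 hrs RT. Step 2: overnight 37 °C, plate 2000 cells/well, 4 hr. Step 3: FluxOR load, compound 10 min, stimulate, read fluorescence.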

Chain of Voltage-gated inwardly rectifying potassium channel KCNH2 (Homo sapiens) (Q12809 whole entry, looked up): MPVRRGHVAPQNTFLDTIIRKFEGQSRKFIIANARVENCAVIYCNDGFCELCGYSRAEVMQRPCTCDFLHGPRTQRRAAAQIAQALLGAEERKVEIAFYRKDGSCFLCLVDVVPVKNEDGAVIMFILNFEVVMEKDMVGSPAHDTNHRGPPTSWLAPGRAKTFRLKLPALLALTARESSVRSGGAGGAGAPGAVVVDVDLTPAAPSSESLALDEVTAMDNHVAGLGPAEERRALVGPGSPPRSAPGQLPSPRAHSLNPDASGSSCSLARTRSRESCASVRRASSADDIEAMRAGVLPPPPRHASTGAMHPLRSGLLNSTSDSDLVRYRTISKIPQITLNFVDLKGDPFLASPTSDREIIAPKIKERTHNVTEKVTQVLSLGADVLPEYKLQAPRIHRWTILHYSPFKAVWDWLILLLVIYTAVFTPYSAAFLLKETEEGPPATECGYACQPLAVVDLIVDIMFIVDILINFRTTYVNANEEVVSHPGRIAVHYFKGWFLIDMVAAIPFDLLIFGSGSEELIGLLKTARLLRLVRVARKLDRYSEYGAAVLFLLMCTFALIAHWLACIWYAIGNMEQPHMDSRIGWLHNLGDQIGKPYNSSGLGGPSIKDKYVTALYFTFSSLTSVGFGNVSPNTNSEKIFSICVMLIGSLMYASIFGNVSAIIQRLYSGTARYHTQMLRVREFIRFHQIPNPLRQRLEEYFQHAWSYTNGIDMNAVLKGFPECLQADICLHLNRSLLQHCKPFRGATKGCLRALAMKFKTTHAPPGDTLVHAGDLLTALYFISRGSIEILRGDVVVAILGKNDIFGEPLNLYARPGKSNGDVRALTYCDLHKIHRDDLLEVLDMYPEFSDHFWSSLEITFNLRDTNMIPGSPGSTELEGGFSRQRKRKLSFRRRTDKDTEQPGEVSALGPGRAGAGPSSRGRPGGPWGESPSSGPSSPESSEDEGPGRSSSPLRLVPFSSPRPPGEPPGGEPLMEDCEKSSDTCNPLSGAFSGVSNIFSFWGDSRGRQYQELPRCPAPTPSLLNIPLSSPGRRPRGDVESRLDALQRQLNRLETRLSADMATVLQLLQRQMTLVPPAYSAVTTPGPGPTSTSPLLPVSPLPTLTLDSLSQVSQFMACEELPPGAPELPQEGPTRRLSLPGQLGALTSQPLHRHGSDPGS

Compound	activity change, negative = inhibition	Potency
Nc1ncnc2nc[nH]c12	3.65% [at 46.1 µM]	–
O=S(=O)(O)c1ccc2nc(-c3ccccc3)[nH]c2c1	4.85% [at 46.1 µM]	–
O=[N+]([O-])c1ccc(O)c2ncccc12	1.74% [at 46.1 µM]	–
CCCCCCCCCCCCCCCC[N+](C)(C)Cc1ccccc1	–	22.4 µM (active)
CN1CCC(Nc2ncc3ncnc(Nc4ccc(F)c(Cl)c4)c3n2)CC1	–	12.6 µM (active)
CC(NCCC(c1ccccc1)c1ccccc1)c1ccccc1 (centres undefined)	–	2.24 µM (active)
CN1CCCN(C(c2ccccc2)c2ccc(Cl)cc2)CC1 (centres undefined)	–	8.91 µM (active)
NC(N)=NCCCCN=C(N)N	6.63% [at 46.1 µM]	–
C[N+](C)(C)CCO	5.47% [at 46.1 µM]	–
Nc1ccc2cc3ccc(N)cc3nc2c1	–	12.6 µM (active)

target: Luciferin 4-monooxygenase (Photinus pyralis) (UniProt P08659); test: Biochemical firefly luciferase enzyme assay for NPC (AID 624030); further: nearly all actives have a fitted effect of over 70% in size; further: potency means the concentration at half of the fitted maximal effect;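 on activity change, negative = inhibition: purified P. pyralis luciferase at 10 nM with luciferin and ATP substrate; 0% = DMSO and -100% = full luciferase inhibition by PTC124 control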; conditions: purified P. pyralis luciferase, luminescence, 5 min; series mostly up to 58.6 µM; activity change, negative = inhibition: at the top concentration
How it was run: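 Purified P. pyralis luciferase at 10 nM in 50 mM Tris Acetate (final), luminescence read within 5 minutes of enzyme addition to compounds. Activity normalised to PTC124 versus DMSO; concentration-response curves classed by r2, magnitude and activity.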

Chain of Luciferin 4-monooxygenase (Photinus pyralis) (P08659 whole entry, looked up): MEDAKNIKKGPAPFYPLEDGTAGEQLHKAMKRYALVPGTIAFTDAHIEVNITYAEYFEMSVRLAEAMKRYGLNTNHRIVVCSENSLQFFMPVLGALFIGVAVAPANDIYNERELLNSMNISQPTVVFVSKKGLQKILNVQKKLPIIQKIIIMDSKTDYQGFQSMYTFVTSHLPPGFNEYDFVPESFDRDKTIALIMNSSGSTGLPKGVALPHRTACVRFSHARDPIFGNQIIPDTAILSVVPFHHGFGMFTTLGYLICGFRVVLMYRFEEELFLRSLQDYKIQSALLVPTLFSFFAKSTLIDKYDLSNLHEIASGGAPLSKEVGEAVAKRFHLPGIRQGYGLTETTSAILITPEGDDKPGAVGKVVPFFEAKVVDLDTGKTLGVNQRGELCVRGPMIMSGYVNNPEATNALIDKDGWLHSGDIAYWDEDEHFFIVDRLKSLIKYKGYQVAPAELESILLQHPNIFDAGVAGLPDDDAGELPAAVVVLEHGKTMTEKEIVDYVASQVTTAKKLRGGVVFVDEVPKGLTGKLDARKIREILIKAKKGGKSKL

Compound	activity change, negative = inhibition [%]	Potency
CCCCCCCCCCCCCCCCCCNC(=O)OC1CCN(C(=O)OC[C@H](COC(=O)N(Cc2cccc[n+]2CC)C(=O)c2ccccc2OC)OC)CC1	14.7	–
O=C(OCC1(COC(=O)c2cccnc2)CCCC(COC(=O)c2cccnc2)(COC(=O)c2cccnc2)C1O)c1cccnc1	0.95	–
CN1C(CSCC(F)(F)F)Nc2cc(Cl)c(S(N)(=O)=O)cc2S1(=O)=O (centres undefined)	-1.96	–
CCC(C(=O)NC(=O)NC(C)=O)c1ccccc1 (centres undefined)	-6.61	–
CCCCCC[C@@H](CCC)C(=O)O	-11.4	–
CCOC(=O)NNc1nncc2ccccc12	-3.21	–
CC(NN)c1ccccc1 (centres undefined)	-8.99	–
COc1cc(C(=O)OC(COCCC(C)C)CN2CCOCC2)cc(OC)c1OC (centres undefined)	-1.79	–
CC(C)(C)C(=O)OCOC(=O)C1N2C(=O)CC2S(=O)(=O)C1(C)C (centres undefined)	-2.43	–
Nc1ncnc2nc[nH]c12	14.6	–
O=[N+]([O-])c1nccn1CO[C@@H](CO)[C@H](O)CO	0.623	–
CCC1(c2cnc[nH]2)Cc2ccccc2C1	–	inactive
O=[N+]([O-])c1ccc(O)c2ncccc12	-23.5	–
CCCCCCCCCCCCCCCC[N+](C)(C)Cc1ccccc1	9.16	–
CN(C)C(=O)CNC(=O)Cc1ccccc1	-1.54	–
CCOC(=O)NNc1ccc(N(CC)CC(C)O)nn1 (centres undefined)	-11.6	–
Nc1c[n+](N2CCOCC2)no1	-12.9	–
C[C@@]12CCC[C@H]1[C@@H]1CC[C@H]3C[C@@H](O)CC[C@]3(C)[C@H]1CC2	2.39	–
CN1CCC(Nc2ncc3ncnc(Nc4ccc(F)c(Cl)c4)c3n2)CC1	5.69	–

Compound	activity change, negative = inhibition [%]	Potency
CC(NCCC(c1ccccc1)c1ccccc1)c1ccccc1 (centres undefined)	9.54	–
O=C(OCC(COC(=O)c1cccnc1)(COC(=O)c1cccnc1)COC(=O)c1cccnc1)c1cccnc1	3.17	–
CN1CCCN(C(c2ccccc2)c2ccc(Cl)cc2)CC1 (centres undefined)	9.59	–
CC[N+](CC)(CC)CCOC(=O)C(C1CCCC1)C1CCCC1	0.37	–
CC(C(O)c1ccccc1)N(C)CCOC(c1ccccc1)c1ccccc1 (centres undefined)	0.082	–
CCOC(=O)OCC/C(SC(=O)OCC)=C(\C)N(C=O)Cc1cnc(C)nc1N	-1.34	–
CC1CN(c2cc3c(cc2F)c(=O)c(C(=O)O)cn3-c2ccc(F)cc2F)CCN1 (centres undefined)	-1.13	–
CCNC(=O)NCCCOc1cccc(CN2CCCCC2)c1	-0.531	–
N=C(N)c1ccc(OCCCOc2ccc(C(=N)N)cc2)cc1	2.68	–
O=C1OC2(c3ccccc31)c1cc(I)c(O)c(I)c1Oc1c2cc(I)c(O)c1I	–	14.4 µM (active)
NC(N)=NCCCCN=C(N)N	-5.05	–
CN1C(=O)CC(C)(c2ccccc2)C1=O (centres undefined)	-4.49	–
C[N+](C)(C)CCO	–	inactive
CN(CC1(C)CCCO1)S(=O)(=O)c1ccc(Cl)c(S(N)(=O)=O)c1 (centres undefined)	-4.52	–
CC(=O)Nc1ccc(S(=O)(=O)Nc2cc(C)on2)cc1	0.335	–
CCCc1c2oc(C(=O)O)cc(=O)c2cc2c(=O)cc(C(=O)O)n(CC)c12	-5.19	–
O=C(O)CNC(=O)CNC(=O)CNC(=O)CSC(=O)c1ccccc1	-0.007	–
Nc1ccc2cc3ccc(N)cc3nc2c1	-7.48	–

system: not listed separately; test: S16 Schwann cell viability assay (CellTiter-Glo assay) (AID 624031); conditions: S16 rat Schwann cells viability, 24 h; series mostly up to 57.5 µM; activity change, negative = cytotoxicity: at the top concentration; further: nearly all actives have a fitted effect of over 70% in size; further: potency means the concentration at half of the fitted maximal effect;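 on activity change, negative = cytotoxicity: cellular ATP luminescence as a viability measure; plate controls were DMSO-treated cells for no effect and cell-free wells for full effect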
How it was run: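 Native S16 Schwann cells (rat), serum-containing medium, overnight attachment then 24 h drug exposure at 37 °C/5% CO2. CellTiter-Glo ATP signal; normalized to cell-free and vehicle wells.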

Compound	activity change, negative = cytotoxicity [%]	Potency
Nc1ncnc2nc[nH]c12	14	–
CCCCCCCCCCCCCCCC[N+](C)(C)Cc1ccccc1	–	16.1 µM (active)
CC(NCCC(c1ccccc1)c1ccccc1)c1ccccc1 (centres undefined)	–	25.6 µM (active)
CN1CCCN(C(c2ccccc2)c2ccc(Cl)cc2)CC1 (centres undefined)	–	32.2 µM (active)
Nc1ccc2cc3ccc(N)cc3nc2c1	10.1	–

system: not listed separately; test: S16 Schwann cell PMP22 intronic element firefly luciferase assay (AID 624032); conditions: S16 rat Schwann cells, PMP22 element FLuc, 24 h; series mostly up to 57.5 µM; activity change, negative = inhibition: at the top concentration; further: nearly all actives have a fitted effect of over 30% in size; further: potency means the concentration at half of the fitted maximal effect;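 on activity change, negative = inhibition: plate controls were DMSO for no effect and PTC124 positive control mean for full effect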
Excerpt: Charcot-Marie-Tooth-Association [CMTA]
National Center for Advancing Translational Sciences [NCATS]
Charcot-Marie-Tooth (CMT) disease was first characterized by Jean-Martin Charcot and Pierre Marie in France and, independently, by Howard Henry Tooth in England in 1886. CMT is one of the most common inherited neurological diseases, affecting approximately 1 in 2,500 Americans. […] The most prevalent type of CMT is known as CMT1A and caused by a duplication of the PMP22 gene which leads to over-expression of this protein. PMP22 is a glycosylated intrinsic membrane protein accounting for 2-5% of the myelin protein content, and its over-expression results in demyelination and subsequently axonal loss.
A pair of cellular transcription-based assays was developed in the S16 rat Schwann cell lines (Hai, M., et al., 2002) stably transfected with orthogonal reporters - firefly luciferase (Fluc) and beta-lactamase (beta-Lac) - whose expression is driven by an intronic regulatory element of the PMP22 gene (Jones, E.A., et al., 2011) to recapitulate endogenous expression of PMP22. The current assay employs Fluc to report on PMP22 expression. A comprehensive library of approved drugs, the NCGC Pharmaceutical Collection (Huang, R., et al., 2011), was screened in the cross-validating platform of the orthogonal reporter assays to identify drug modulators inhibitory towards PMP22 expression.
A set of counter-screens was devised to address non-specific activity of the library. An ATP-dependent CellTiter-Glo assay (developed by Promega Corp) was utilized to control cell viability. In addition, biochemical Fluc enzyme assay was performed to assess direct inhibition of the Fluc enzymatic activity.
Hai, M., Muja, N., DeVries, G.H., Quarles, R.H. and Patel, P.I. Comparative analysis of Schwann cell lines as model systems for myelin gene transcription studies. J Neurosci Res, 2002. 69(4): pp 497-508
Huang, R., Southall, N., Wang, Y., Yasgar A., Shinn P., Jadhav, A. , Nguyen, D.-T. and Austin, C.P., The NCGC pharmaceutical collection: a comprehensive resource of clinically approved drugs enabling repurposing and chemical genomics. Sci Transl Med, 2011. 3(80): p. 80ps16.
S16 Schwann cell PMP22 intronic element firefly luciferase assay
The FLuc-expressing S16 cells were seeded in white solid 1536-well plates at between 500-750 cells/4uL in DMEM medium containing 10% FBS, w/o phenol red. After overnight incubation at 37 degree Celsius/5% C02, 23 nL of compounds or DMSO were delivered to each well using a pin tool, followed by 24h-incubation at 37 degree Celsius/5% C02. Then 4 uL ONE-Glo luminescent substrate mix (Promega) was added to each well. Luminescence was measured on a ViewLux plate reader (Perkin Elmer). The % activity was determined by normalizing to the average readings of PTC124 (a positive control) - treated cells relative to DMSO-treated cells (0% Activity). The concentration-effect curves were then classified based on curve quality (r2), response magnitude and degree of measured activity.

Compound	activity change, negative = inhibition [%]	Potency
Nc1ncnc2nc[nH]c12	13.2	–
O=S(=O)(O)c1ccc2nc(-c3ccccc3)[nH]c2c1	-4.16	–
O=[N+]([O-])c1ccc(O)c2ncccc12	-20.7	–
CCCCCCCCCCCCCCCC[N+](C)(C)Cc1ccccc1	–	14.4 µM (active)
CN1CCC(Nc2ncc3ncnc(Nc4ccc(F)c(Cl)c4)c3n2)CC1	–	36.1 µM (active)
CN1CCCN(C(c2ccccc2)c2ccc(Cl)cc2)CC1 (centres undefined)	–	28.7 µM (active)
Nc1ccc2cc3ccc(N)cc3nc2c1	0.389	–

system: not listed separately; test: S16 Schwann cell PMP22 intronic element beta-lactamase assay (AID 624044; calls by dose curve;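 further: 0% = DMSO and -100% = potassium clavulanate positive control; nearly all actives have a fitted effect of over 15% in size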); conditions: S16 rat Schwann cells, PMP22 element beta-lactamase FRET, 24 h; series mostly up to 38.3 µM; ratio activity, negative = inhibition: at the top concentration
How it was run: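 Beta-lactamase reporter under a PMP22 intronic regulatory element in stable S16 rat Schwann cells; 24 h compound exposure. 460 nm blue signal normalized between DMSO (0%) and potassium clavulanate, with 535 nm FRET tracking viability; curves classed by r2 and response.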

Compound	ratio activity, negative = inhibition [%]
Nc1ncnc2nc[nH]c12	-18.8
O=S(=O)(O)c1ccc2nc(-c3ccccc3)[nH]c2c1	-2.41
CCCCCCCCCCCCCCCC[N+](C)(C)Cc1ccccc1	-21.8
CC(NCCC(c1ccccc1)c1ccccc1)c1ccccc1 (centres undefined)	2.08
CN1CCCN(C(c2ccccc2)c2ccc(Cl)cc2)CC1 (centres undefined)	-15.3
